These results are taken from PubChem BioAssay AID651813 (National Center for Advancing Translational Sciences (NCATS), 2012).

Each structure is given as a SMILES string. Among all 2,100 compounds or so, about 1,100 (52%) were called active. Not shown: some 27% with an inconclusive outcome. Calls come from the whole dose curve; as a rule, active = well fitted inhibition curve with a large enough effect; inconclusive = small, poorly fitted or top-dose-only effect; inactive = no such curve, though single readings can be large or run the other way. So high a share suggests a set chosen from earlier hits. The list shows a part of the results.
Potency is the fitted concentration of half-maximal effect.

DNA dC->dU-editing enzyme APOBEC-3G (Homo sapiens), sequence (Q9HC16 whole entry, looked up): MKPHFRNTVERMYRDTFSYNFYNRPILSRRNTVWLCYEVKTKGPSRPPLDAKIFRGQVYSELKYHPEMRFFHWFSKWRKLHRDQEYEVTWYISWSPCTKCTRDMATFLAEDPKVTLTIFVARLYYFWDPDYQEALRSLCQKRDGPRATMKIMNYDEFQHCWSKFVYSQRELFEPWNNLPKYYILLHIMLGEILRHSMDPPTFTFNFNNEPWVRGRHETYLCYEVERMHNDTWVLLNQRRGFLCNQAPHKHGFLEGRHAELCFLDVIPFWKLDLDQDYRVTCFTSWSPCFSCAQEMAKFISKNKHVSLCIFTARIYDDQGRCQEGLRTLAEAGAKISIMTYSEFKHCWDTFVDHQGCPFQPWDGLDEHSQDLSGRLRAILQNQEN

The target of the experiment is DNA dC->dU-editing enzyme APOBEC-3G (Homo sapiens) (UniProt Q9HC16). The experiment can be described thus: qHTS for inhibitors of Vif-A3G interactions: Cherry picks counterscreen.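 For max response: max response given as percent of control signal.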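 Note: hits raise yellow fluorescence by blocking Vif-driven A3G-eYFP degradation; nearly all actives have a fitted effect of over 70% in size.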 To be noted: HeLa A3G-eYFP + Vif (tagged APOBEC3G with the HIV-1 protein that degrades it), eYFP fluorescence, 24 h. The method, boiled down:
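Readout is eYFP fluorescence (488 nm excitation, 500-530 nm emission) measured on Acumen Explorer after 24 h compound exposure, several concentrations, at 37 deg C. Cells: HeLa stably co-expressing Vif and C-terminally eYFP-tagged A3G; MG132 positive control.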
(In general: In qHTS, concentration-response curves come from the screen itself.)
Turning to `CC(=O)Nc1ccc(S(=O)(=O)Nc2nc3ccccc3nc2Nc2ccc3ccccc3c2)cc1`, the max response is -17.6% (inactive).
Turning to `COC(=O)c1cccc(NS(=O)(=O)c2ccc(OC)cc2)c1C`, the Potency is 7.04 µM (active).
Same read-out and setting: in the case of `C[C@H](O)[C@@H]1CN2CCc3c([nH]c4ccccc34)[C@@H]2C[C@@H]1N(C)C(=O)c1ccco1` it was 12.5 µM (active).
As for `CCOC(=O)CCc1ccc(NC(=O)/C=C/c2ccc([N+](=O)[O-])o2)cc1`, the Potency was 11.6 µM (active).
In the case of `N#Cc1c(C(F)(F)F)cc(-c2cccs2)nc1SCC(=O)Nc1cccc(C(F)(F)F)c1`, the Potency was 20.6 µM (active).
Same read-out and setting: in the case of `Cc1ccc2nc(/C(C#N)=C\c3ccc(OC(=O)c4cccs4)cc3)[nH]c2c1` it was 11.2 µM (active).
On the same count and under the same terms, in the case of `COc1cc(/C=C2/SC(=S)N(Cc3ccccc3)C2=O)cc(Cl)c1O` it was 2.23 µM (active).
Turning to `CC1=CN2C(=N)/C(=C/c3ccc([N+](=O)[O-])o3)C(=O)N=C2S1`, the Potency was 17.7 µM (active).
Same read-out and setting: under `O=C(NCc1ccccc1Cl)c1cccc2c1C(=O)c1ccc(-c3ccc(OC(F)(F)F)cc3)cc1S2(=O)=O` stands 18.4 µM (active); under `CC(=Nc1ccccc1)C1=C(O)C(Cc2ccccc2)NC1=O` (centres undefined), 0.396 µM (active).
Still for that read-out and setting: under `O=C(NCc1cccc(C(F)(F)F)c1)c1cccc2c1C(=O)c1ccc(N3CCC(Cc4ccccc4)CC3)cc1S2(=O)=O` stands 23.1 µM (active); under `CC(C)(C)n1ncc2c(=O)n(CC(=O)NCc3ccc(F)cc3)cnc21`, 7.9 µM (active).
Consider `O=C(CN1c2ccccc2Sc2ccccc21)NNC(=O)Nc1cccc(Cl)c1`, for which the max response is -25.9% (inactive).
On the same count and under the same terms, under `COc1cccc(CNCCSc2nnnn2C)c1OCc1ccc(F)cc1` stands 2.02% (inactive).
For `Cc1ccc2oc(/N=C(\N)NC(=O)C(C)(C)C)nc2c1`, the max response was -19% (inactive).
Consider `CC(C)(C)NCC(=Cc1ccccc1)C(=O)c1ccccc1`, for which the max response was -3.58% (inactive).
As to `CCN1CCc2nc3sc(C(=O)c4ccccc4)c(N)c3cc2C1`, the Potency is 18.4 µM (active).
Take `Cc1ccc2nc(-c3ccccn3)c(Nc3ccccc3C)n2c1`: the max response is 5.76% (inactive).
`COCc1cc(C)nc(SCC(=O)Nc2ccc3[nH]c(=O)[nH]c3c2)c1C#N`: the max response was -18.1% (inactive).
The same measure, in the same setting: under `CNC(=O)C(Sc1nc(C)nc2c1oc1ccccc12)C(C)=O` (centres undefined) stands -16.6% (inactive).
`Cc1ccc(NC(=O)CSc2ccccc2NC(=O)c2cccc(Cl)c2)cc1Cl`: the max response was 5.07% (inactive).
With `NC(=S)N/N=C/c1cccc(O)c1O`, the max response is 3.32% (inactive).
Regarding `Cc1cc(/C=C2\NC(=S)N(C)C2=O)ccc1N1CCCC1`, the Potency was 5.59 µM (active).
Still for that read-out and setting: under `CCOC(=O)c1cc2n(c1/N=C/N(C)C)-c1ccccc1C2=O` stands 16.4 µM (active); under `COc1ccc(-c2cc(NC=O)c3ncc(-c4ccc(OC)c(OC)c4)n3c2)cc1OC`, 5.59 µM (active).
The same measure, in the same setting: under `CC(=O)c1c(C)oc2c1cc(NS(=O)(=O)c1ccc(Br)cc1)c1ccccc12` stands 1.64 µM (active).
On the same count and under the same terms, under `CCN(CC)c1ccc(/C=N/N=C(N)N)c(O)c1` stands 5.59 µM (active); under `N#C/C(=C\c1ccc(-c2ccc(C(=O)O)cc2)o1)c1nc2ccccc2[nH]1`, 4.61 µM (active).
For `Cc1cc(C)c2nc(SCC(=O)N3CC(=O)Nc4ccccc43)c(C#N)cc2c1`, the Potency was 1.4 µM (active).
As to `COc1ccc(NC(=O)C(NC(=O)/C=C\c2ccc3c(c2)OCO3)c2ccccc2)cc1` (centres undefined), the max response is -17% (inactive).
On to `COc1cc2ccccc2cc1C(=O)N/N=C/c1cccs1`, for which the Potency was 1.77 µM (active).
Still for that read-out and setting: in the case of `COc1ccccc1Nc1nnc(SCC2CCCCO2)s1` (centres undefined) it was 17.7 µM (active); in that of `O=C(NCc1cccc(F)c1)c1cccc2c1C(=O)c1ccc(N3CCCC3)cc1S2(=O)=O`, 17.7 µM (active).
On to `COc1ccc(-n2c(O)c(/C=N/NS(=O)(=O)c3ccc(C)c([N+](=O)[O-])c3)c3ccccc3c2=O)cc1OC`, for which the Potency is 4.61 µM (active).
`Cc1cc(C)c(N2C(=O)CC(Sc3ccccc3N)C2=O)c(C)c1` (centres undefined): the Potency is 17.7 µM (active).
As to `Fc1cccc(Cc2c(-c3ccco3)nc3ccc(Br)cn23)c1`, the Potency was 14 µM (active).
On the same count and under the same terms, in the case of `Cc1ccnc(NC(=S)NC(=O)/C=C/c2ccco2)c1` it was 6.27 µM (active); in that of `CCOC(=O)C(C)Oc1cccc2c(=O)n(CC(=O)NCc3ccco3)ccc12` (centres undefined), 1.4 µM (active); in that of `CC(=O)N/N=C/c1cc(C(C)(C)C)cc(/C=N/NC(C)=O)c1O`, 20.6 µM (active).
On to `Cc1cc(C)c(C(=O)N(CCN(C)C)CC2CCCN(Cc3ccccc3F)C2)o1` (centres undefined), for which the max response is 0.428% (inactive).
As for `COc1ccc(C2=NOC(C(=O)NCc3ccc(F)cc3)C2)cc1` (centres undefined), the max response is -20.8% (inactive).
Consider `CC[n+]1c(/C=C/N(C)c2ccccc2)oc2ccc(F)cc21`, for which the Potency was 14 µM (active).
Consider `Cn1cc(/C=C/c2ccnc3ccccc23)c2ccccc21`, for which the Potency was 20.6 µM (active).
Take `Cn1c(N)c(-c2ccccc2)c2ccc([N+](=O)[O-])cc2c1=O`: the Potency is 5.59 µM (active).
Still for that read-out and setting: under `O=C1S/C(=C/c2ccc(N3CCOCC3)o2)C(=O)N1Cc1c(F)cccc1Cl` stands 2.8 µM (active).
As for `CCOc1cc(C)nc(NCc2ccccc2)n1`, the max response was -21.7% (inactive).
Consider `C=CCN1C(=O)c2cccc3c(N4CCCCC4)ccc(c23)C1=O`, for which the Potency was 18.4 µM (active).
On the same count and under the same terms, under `COc1ccc(NC(=O)/C(C#N)=C\C=C\c2ccco2)cc1` stands 14 µM (active).
As to `COc1cc2c(cc1OC)CN(C(=O)c1cc(=O)c3ccccc3o1)CC2`, the Potency is 15.8 µM (active).
Same read-out and setting: under `COc1ccc(-c2cnnc(N/N=C/c3ccc(O)c(OC)c3)n2)cc1` stands 8.86 µM (active); under `CC(=O)Nc1cccc(-c2ccnc3c2CC(C(=O)NCc2cccs2)O3)c1` (centres undefined), 2.23 µM (active); under `Cc1cc(/C=C2\SC(=S)N(C)C2=O)c(C)n1-c1ccccc1O`, 18.4 µM (active).
The same measure, in the same setting: in the case of `CCN(CC)c1ccc2cc(-c3nnc(-c4cccc(Cl)c4)o3)c(=O)oc2c1` it was 2.59 µM (active); in that of `COc1ccccc1CCC(=O)Nc1ccc2c(c1)c(=O)n(C)n2-c1cccs1`, 3.53 µM (active).
Consider `COc1ccccc1-c1cc(-c2ccccc2)nc(SC(C(N)=O)c2ccccc2)c1C#N` (centres undefined), for which the max response was -23.2% (inactive).
In the case of `CCCCn1c(N)c(N(CCC(C)C)C(=O)c2ccc([N+](=O)[O-])o2)c(=O)[nH]c1=O`, the max response was -4.38% (inactive).
Consider `Cc1c2ccccc2nc2c(F)c(NC(C)C)c(F)c(F)c12`, for which the Potency was 8.2 µM (active).
Same read-out and setting: in the case of `COc1ccc(Nc2nc3cc(C)ccc3cc2C#N)cc1` it was 18.4 µM (active).
As for `CC(=O)c1cc2c(cc1NS(=O)(=O)c1ccc(C)cc1)OCCO2`, the Potency is 12.5 µM (active).
On the same count and under the same terms, in the case of `O=C(O)CCCN1C(=O)/C(=C\C(Cl)=C\c2ccccc2)SC1=S` it was 5.59 µM (active); in that of `CC(=O)c1cc(NC(=O)c2ccc(Cl)cc2)c(=O)oc1/C=C/N(C)C`, 7.04 µM (active); in that of `COc1ccccc1C(=O)N1CCN(c2cccc(Cl)c2)CC1`, 1.4 µM (active).
Same read-out and setting: under `Cc1cc(N(C)C)c(C)cc1/C=C/c1ccnc2ccccc12` stands 10.3 µM (active); under `Cc1ccccc1OCC(=O)NNC(=O)Nc1ccc(Cl)cc1`, 6.27 µM (active).
